Out of some 5,500 compounds screened, about 2,000 (36%) were called active. Roughly 18% stayed inconclusive and do not appear here. Cut-off read from the data, not from the text of the source: active = normalized growth mostly below about 0.91 (no sharp cut-off); inconclusive = no clear call, values can overlap the other calls; inactive = mostly above about 0.92. The list shows a part of the results.
Experiment: chemical genetic growth profiling, strain panel (AID 1159580);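 note: tested at 20 µM; growth read once vehicle control cultures reached saturation at 30 °C; 1 = growth at the plate median or of vehicle wells; lower values mean less growth of the strain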
Details: S. cerevisiae deletion strains, growth OD

Measured: normalized growth

Cc1ncc([N+](=O)[O-])n1CC(C)O (centres undefined)
inactive: locus YAL021C, strain ccr4, hits give low values 0.954 | locus YAL026C, strain drs2, hits give low values 0.956 | locus YAL030W, strain snc1, hits give low values 0.975 | locus YBL061C, strain skt5, hits give low values 0.974 | locus YBR009C, strain hhf1, hits give low values 0.982 | locus YBR023C, strain chs3, hits give low values 0.995 | locus YBR171W, strain sec66, hits give low values 0.976 | locus YBR231C, strain swc5, hits give low values 0.992 | locus YBR279W, strain paf1, hits give low values 0.995 | locus YCL011C, strain gbp2, hits give low values 0.968 | locus YCL016C, strain dcc1, hits give low values 0.975 | locus YCL061C, strain MRC1, hits give low values 0.924 | locus YCL069W, strain vba3, hits give low values 0.975 | locus YCR088W, strain abp1, hits give low values 0.986 | locus YDL005C, strain med2, hits give low values 0.976 | locus YDL040C, strain nat1, hits give low values 0.978 | locus YDR001C, strain nth1, hits give low values 0.95 | locus YDR069C, strain doa4, hits give low values 0.966 | locus YDR137W, strain rgp1, hits give low values 0.983 | locus YDR159W, strain sac3, hits give low values 0.972 | locus YDR195W, strain ref2 0.989 | locus YDR297W, strain sur2, hits give low values 0.982 | locus YDR334W, strain swr1, hits give low values 0.957 | locus YDR335W, strain msn5, hits give low values 0.982 | locus YDR392W, strain spt3, hits give low values 0.922 | locus YEL003W, strain gim4, hits give low values 0.977 | locus YEL037C, strain rad23, hits give low values 0.983 | locus YEL061C, strain CIN8 (second series), hits give low values 0.964 | locus YER015W, strain faa2, hits give low values 0.988 | locus YER016W, strain bim1, hits give low values 0.983 | locus YER111C, strain swi4, hits give low values 0.978 | locus YER155C, strain BEM2 (second series), hits give low values 0.994 | locus YFR010W, strain ubp6, hits give low values 0.969 | locus YGL167C, strain pmr1, hits give low values 0.981 | locus YGL173C, strain kem1, hits give low values 0.966 | locus YGL227W, strain vid30, hits give low values 0.985 | locus YGL240W, strain doc1, hits give low values 0.995 | locus YGL253W, strain hxk2, hits give low values 0.981 | locus YHR013C, strain ard1, hits give low values 0.948 | locus YHR027C, strain rpn1, hits give low values 0.987 | locus YHR030C, strain SLT2, hits give low values 0.976 | locus YHR079C, strain IRE1, hits give low values 0.979 | locus YHR142W, strain chs7, hits give low values 0.99 | locus YJL092W, strain hpr5, hits give low values 0.961 | locus YJL095W, strain BCK1 (second series), hits give low values 0.984 | locus YJL095W, strain BCK1, hits give low values 0.991 | locus YJL115W, strain asf1, hits give low values 0.982 | locus YJL129C, strain trk1, hits give low values 0.966 | locus YJL154C, strain vps35, hits give low values 0.979 | locus YJL164C, strain tpk1, hits give low values 0.966 | locus YJL166W, strain qcr8, hits give low values 0.996 | locus YJR066W, strain TOR1, hits give low values 0.883 | locus YKL160W, strain elf1, hits give low values 1 | locus YKR026C, strain gcn3, hits give low values 0.984 | locus YKR091W, strain srl3, hits give low values 0.983 | locus YLL001W, strain dnm1, hits give low values 0.988 | locus YLL026W, hits give low values 0.988 | locus YLL041C, strain sdh2, hits give low values 0.982 | locus YLR027C, strain aat2, hits give low values 0.994 | locus YLR113W, strain HOG1, hits give low values 1.01 | locus YLR221C, strain rsa3, hits give low values 0.958 | locus YLR258W, strain gsy2, hits give low values 0.974 | locus YLR262C, strain YPT6 (second series), hits give low values 0.981 | locus YLR320W, strain mms22, hits give low values 0.96 | locus YLR342W, strain FKS1, hits give low values 0.987 | locus YLR357W, strain rsc2, hits give low values 0.959 | locus YLR370C, strain arc18, hits give low values 0.992 | locus YLR384C, strain iki3, hits give low values 0.998 | locus YML120C, strain ndi1, hits give low values 0.967 | locus YMR058W, strain fet3, hits give low values 0.971 | locus YMR125W, strain sto1, hits give low values 0.945 | locus YMR129W, hits give low values 0.965 | locus YMR205C, strain PFK2, hits give low values 0.979 | locus YMR231W, strain pep5, hits give low values 0.972 | locus YNL071W, strain lat1, hits give low values 0.979 | locus YNL183C, strain NPR1, hits give low values 0.891 | locus YNL209W, strain ssb2, hits give low values 0.987 | locus YNL248C, strain rpa49, hits give low values 0.946 | locus YNL322C, strain KRE1 (second series), hits give low values 0.974 | locus YNR049C, strain mso1, hits give low values 0.978 | locus YOR001W, strain rrp6, hits give low values 0.994 | locus YOR070C, strain gyp1, hits give low values 0.985 | locus YOR080W, strain dia2, hits give low values 0.981 | locus YOR083W, strain WHI5, hits give low values 0.997 | locus YOR106W, strain vam3, hits give low values 0.978 | locus YOR231W, strain MKK1, hits give low values 0.991 | locus YOR265W, strain rbl2, hits give low values 0.99 | locus YOR270C, strain vph1, hits give low values 0.97 | locus YOR290C, strain snf2, hits give low values 0.939 | locus YPL051W, strain arl3, hits give low values 1 | locus YPL078C, strain atp4, hits give low values 0.997 | locus YPL106C, strain sse1, hits give low values 0.931 | locus YPL240C, strain hsp82, hits give low values 0.98 | locus YPL256C, strain CLN2, hits give low values 0.965

— PubChem BioAssay AID1159580 (chemical genetic matrix, 2015)
